For 66 compounds, inhibition results are on record in PubChem BioAssay AID2073 (Sanford-Burnham Center for Chemical Genomics, 2009).

Where “and” joins values, the source holds several entries; their conditions need not be identical. Equal entries are not always repeated. Hit rate of the full screen: of about 290,000 compounds, about 570 (0.2%) were called active. About 1% were inconclusive and are not listed. This excerpt belongs to a sample that is enriched for actives. Values without a mark were called inactive. No stated cut-off is given here; in the data, active means inhibition mostly above about 51% (no sharp cut-off); inconclusive means no clear call, values can overlap the other calls; inactive means mostly below about 53%.

The target of the test is Voltage-dependent N-type calcium channel subunit alpha-1B (Homo sapiens) (UniProt Q00975). The test can be described thus: inhibitors of Mint1-CaV2.2 protein interaction, biochemical, HTRF (AID 2073). The settings on record: at 20 µM, stronger effect = higher value.
Chain of Voltage-dependent N-type calcium channel subunit alpha-1B (Homo sapiens) (Q00975 whole entry, looked up): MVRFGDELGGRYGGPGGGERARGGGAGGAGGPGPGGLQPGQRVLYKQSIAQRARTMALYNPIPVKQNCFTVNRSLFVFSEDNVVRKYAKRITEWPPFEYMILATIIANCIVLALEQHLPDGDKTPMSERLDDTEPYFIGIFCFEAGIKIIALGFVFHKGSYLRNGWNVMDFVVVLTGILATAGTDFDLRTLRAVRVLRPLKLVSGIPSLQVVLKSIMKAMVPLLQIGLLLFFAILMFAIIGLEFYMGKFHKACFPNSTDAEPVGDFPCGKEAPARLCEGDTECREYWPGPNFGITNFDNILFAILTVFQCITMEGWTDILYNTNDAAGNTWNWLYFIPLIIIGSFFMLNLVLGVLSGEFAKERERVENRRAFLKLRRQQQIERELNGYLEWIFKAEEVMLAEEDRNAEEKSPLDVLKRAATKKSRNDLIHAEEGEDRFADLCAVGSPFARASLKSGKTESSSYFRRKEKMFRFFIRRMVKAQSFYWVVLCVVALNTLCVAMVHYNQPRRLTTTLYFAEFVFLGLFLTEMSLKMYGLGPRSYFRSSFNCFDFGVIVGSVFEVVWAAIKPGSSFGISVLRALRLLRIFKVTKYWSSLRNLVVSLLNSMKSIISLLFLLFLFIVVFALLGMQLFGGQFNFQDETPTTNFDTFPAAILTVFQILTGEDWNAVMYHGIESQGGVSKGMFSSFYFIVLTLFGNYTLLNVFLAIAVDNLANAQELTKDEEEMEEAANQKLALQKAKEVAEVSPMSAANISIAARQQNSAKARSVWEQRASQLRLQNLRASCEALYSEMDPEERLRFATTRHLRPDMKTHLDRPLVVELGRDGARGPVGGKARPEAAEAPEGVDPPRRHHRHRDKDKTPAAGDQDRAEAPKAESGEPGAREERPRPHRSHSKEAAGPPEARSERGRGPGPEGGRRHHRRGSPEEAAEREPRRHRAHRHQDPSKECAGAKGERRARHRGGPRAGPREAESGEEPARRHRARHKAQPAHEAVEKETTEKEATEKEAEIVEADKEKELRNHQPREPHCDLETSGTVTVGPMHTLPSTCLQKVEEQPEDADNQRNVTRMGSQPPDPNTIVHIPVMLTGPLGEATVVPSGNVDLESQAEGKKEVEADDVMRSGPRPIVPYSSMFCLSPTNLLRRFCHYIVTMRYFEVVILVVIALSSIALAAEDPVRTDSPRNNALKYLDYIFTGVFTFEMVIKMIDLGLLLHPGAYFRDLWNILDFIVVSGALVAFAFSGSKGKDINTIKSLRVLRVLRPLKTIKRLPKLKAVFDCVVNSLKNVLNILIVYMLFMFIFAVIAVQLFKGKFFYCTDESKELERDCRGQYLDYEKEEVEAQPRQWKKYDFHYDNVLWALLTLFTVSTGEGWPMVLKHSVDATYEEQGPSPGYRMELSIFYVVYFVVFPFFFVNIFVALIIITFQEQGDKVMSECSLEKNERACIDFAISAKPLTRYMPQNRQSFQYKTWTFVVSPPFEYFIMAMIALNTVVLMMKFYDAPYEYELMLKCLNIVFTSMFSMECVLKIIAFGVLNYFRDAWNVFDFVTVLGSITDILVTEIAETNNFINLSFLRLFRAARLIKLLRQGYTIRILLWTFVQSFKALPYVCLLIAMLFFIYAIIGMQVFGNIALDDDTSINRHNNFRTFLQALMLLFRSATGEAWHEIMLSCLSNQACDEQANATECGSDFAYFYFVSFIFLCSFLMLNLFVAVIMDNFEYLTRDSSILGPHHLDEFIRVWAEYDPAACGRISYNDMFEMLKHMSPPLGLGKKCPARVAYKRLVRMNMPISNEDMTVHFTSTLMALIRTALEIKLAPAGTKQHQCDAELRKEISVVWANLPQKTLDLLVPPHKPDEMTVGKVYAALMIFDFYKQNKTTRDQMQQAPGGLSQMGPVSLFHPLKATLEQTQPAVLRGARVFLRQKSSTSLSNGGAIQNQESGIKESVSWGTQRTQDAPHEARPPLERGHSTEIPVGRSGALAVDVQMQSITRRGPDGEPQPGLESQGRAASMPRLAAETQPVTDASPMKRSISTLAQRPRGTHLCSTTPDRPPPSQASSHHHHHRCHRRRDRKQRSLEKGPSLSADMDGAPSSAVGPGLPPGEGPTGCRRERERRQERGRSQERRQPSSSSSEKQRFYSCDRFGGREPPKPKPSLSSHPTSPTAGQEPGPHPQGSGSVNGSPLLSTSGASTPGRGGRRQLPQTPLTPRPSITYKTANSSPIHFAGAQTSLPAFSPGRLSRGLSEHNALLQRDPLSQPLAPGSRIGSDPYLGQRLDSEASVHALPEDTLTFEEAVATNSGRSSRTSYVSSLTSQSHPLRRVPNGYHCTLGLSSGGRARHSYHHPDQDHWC
As to `CC(=O)N1CCC(C(=O)N2CCN(S(=O)(=O)c3cccs3)CC2)CC1`, the inhibition was 0.1%.

Regarding `CC(C)Oc1cccc(C(=O)C2CCCN(C(=O)c3ccsc3)C2)c1` (stereo unspecified), the inhibition was -8.4%. With `Nc1ccc(-c2nc3ccc([N+](=O)[O-])cc3[nH]2)cc1`, the inhibition was 13.5%. Under `CCN=C1NN=C(c2cc(C)n(Cc3ccco3)c2C)CS1` stands 57.5% (active); under `C/C(CC(=O)Nc1ccc2c(c1)OCCO2)=N\NC(=O)COc1ccccc1`, 1.2%.

Turning to `COc1ccc(NS(=O)(=O)c2cccc(-c3n[nH]c(=S)n3Cc3ccccc3)c2)cc1`, the inhibition was 3.7%. Take `Cc1cc(C)c(C#N)c(N2CCN(S(=O)(=O)Cc3ccccc3)CC2)n1`: the inhibition was 1%. With `Cc1cccc(C)c1-n1c(C)nn(CC2CC2)c1=O` the figure was -5.7%; with `CC(C)CC(=O)Nc1nnc(SCC(=O)NCc2ccc3c(c2)OCO3)s1`, 6%; with `COc1ccc(Cl)cc1NC(=O)c1ccc2c(SCC(=O)O)c3c(nc2c1)CCCC3`, 12.3%. For the compound `COc1ccccc1NC(=O)C1=C(C)NC(=O)NC1c1ccccc1F` (stereo unspecified), the inhibition is 6.4%. For `O=c1c(Cl)nc2cc(Cl)ccc2n1CCNc1ncc(C(F)(F)F)cc1Cl`, the inhibition was -81.2%. Consider `COc1ccc(OC)c(C2CC(=O)N3CN(c4cccc(Cl)c4)CSC3=C2C#N)c1` (stereo unspecified), for which the inhibition is 37.5%. Under `Cc1cc(C)cc(NC(=S)NCc2cccnc2)c1` stands -3.3%. Under `CC1(C(=O)N2CC3(CC(c4cccc([N+](=O)[O-])c4)=NO3)C[C@H]2C(=O)NCC(N)=O)CC1` (stereo partly specified) stands -4.4%.

Consider `Cc1ccc(/C=C(\CCC(=O)O)c2nc3ccccc3s2)cc1[N+](=O)[O-]`, for which the inhibition was 7%. With `NS(=O)(=O)c1ccc(NC(=O)COC(=O)c2cnccn2)cc1`, the inhibition was 51.2% (active). Under `Fc1cccc(Cl)c1CSc1nnc2ccccn12` stands 4%.

In the case of `COc1cc(/C=N/NC(=O)c2ccncc2)ccc1OC(C)=O`, the inhibition was 11.8%. With `COC(=O)c1c(NC(=O)COC(=O)c2ccc(O)cc2)sc2c1CCCCC2`, the inhibition is 5.8%.

Take `Cc1nc2ccc(NC(=O)N(C(C)C)C(C)C)cc2s1`: the inhibition was 10.4%.

`COC(=O)C1C(=O)NC(SC)=C(C#N)C1c1ccccc1` (stereo unspecified): the inhibition is -20.5%. As to `O=C(NC1CC1)c1cc(-c2ccco2)nc2ccccc12`, the inhibition is 38.6%.

`O=C(Nc1nc2ccccc2s1)c1cccc(S(=O)(=O)N2CCc3ccccc32)c1`: the inhibition was 8.8%. Take `CCOc1ccc(/C=C/C2=Cc3c(sc(NC(=O)CSc4n[nH]c(N)n4)c3C#N)C(C)(C)C2)cc1`: the inhibition was 12.8%. With `CCCNC(=O)CSc1nccn1Cc1ccco1` the figure was -17.8%; with `O=C1c2cccc3c(N4CCCCC4)ccc(c23)C(=O)N1CCO`, 24.6%; with `Cc1ccc(Nc2nc(=O)c3cccnc3s2)c(Br)c1`, -13%. Under `CC1CN(C(=O)CCCN2C(=O)c3ccccc3C2=O)CC(C)O1` (stereo unspecified) stands -7.3%; under `CC(c1nnc(SCC(=O)Nc2cccnc2Cl)n1Cc1ccccc1)N(C)C` (stereo unspecified), 1%; under `CCCCN(C)C(=O)c1c[nH]c2ccc(S(=O)(=O)N3CCOCC3)cc2c1=O`, 24.6%. With `O=C1/C(=C/c2ccco2)CCc2ccccc21`, the inhibition is 15.3%. `Cc1ccc(-n2ncc3c2CCCC3NC(=O)CCc2c(C)noc2C)cc1C` (stereo unspecified): the inhibition was 16.6%.

With `Cc1ccc(CSc2nnc(SCC(=O)N/N=C/c3c[nH]c4ccccc34)s2)cc1`, the inhibition was 59.7% (active). With `Cc1ccc2c(Cl)c(C(=O)NCC(c3ccco3)N3CCCC3)sc2c1` (stereo unspecified) the figure was 3%; with `O=C(Nc1ccc(NC(=O)c2sc3ccccc3c2Cl)cc1)c1ccco1`, 60.5% (active). With `O=C(NNc1nc(-c2ccccc2)cs1)c1ccccc1` the figure was -28.9%. Regarding `O=C(COc1ccc(Br)cc1Cl)c1ccc[nH]1`, the inhibition was 24.7%. Under `O=c1[nH]c2ccccc2c2nc3ccccn3c12` stands 23.2%. With `Cc1ccc(C2=CSC3=NNC4(CCCCC4)NN23)cc1` the figure was 8.9%. Under `O=C1c2ccccc2C(=O)N1OCc1c(F)cccc1Cl` stands 16.6%; under `CN(C(=S)Nc1ccc(SC(F)F)cc1)C(c1ccccc1)c1ccccc1`, -7.4%; under `O=C(OCn1ncc(Cl)c(Cl)c1=O)c1ccc(F)cc1`, -3%. `Cc1ccc(Nc2nc(-c3ccc(C)cc3)c(CC(=O)O)s2)cc1`: the inhibition is 14.4%. Under `COCc1c(C(=O)OCC(=O)NCCN2C(=O)CSC2=O)oc2ccccc12` stands 1.8%; under `CCOC(=O)c1sc2nc3c(SCC(=O)O)cc(C(=O)c4cc(F)ccc4O)cn3c(=O)c2c1C`, 18.6%. With `CCOc1cccc(NC(=O)c2cccc(F)c2)c1` the figure was 2.7%.

`COc1cccc(C2CC(=O)N3CN(c4cccc(Cl)c4C)CSC3=C2C#N)c1OC` (stereo unspecified): the inhibition is 73.5% (active). With `Cn1c(/C=C/c2cccc([N+](=O)[O-])c2)nc2ccccc2c1=O` the figure was -20.2%; with `CCCOc1ccc(/C=C2\SC(N)=NC2=O)cc1OC`, -3%; with `O=C(COC(=O)c1ccc(S(=O)(=O)Nc2ccccc2)cc1)NCc1ccco1`, -1.1%.

With `CNC(=O)/C(C#N)=C/c1ccc(-c2ccc(OC)cc2[N+](=O)[O-])o1`, the inhibition was 11.4%. As for `O=C(/C(=N/N=C/c1ccc(O)c(O)c1)c1ccccc1)c1ccccc1`, the inhibition was -21.8%. Under `CCOC(=O)C1=C(O)c2ccccc2C(=O)/C1=C\c1ccc(C)cc1` stands 49.4%; under `O=C(/C=C/c1ccco1)c1ccc(NC(=O)C23CC4CC(CC(C4)C2)C3)cc1`, 67.9% (active); under `O=C(O)CCCCC1SCC2NC(=O)NC21` (stereo unspecified), 8.5% and -9.5%. Regarding `COc1ccc2nc3cccc(OC)c3nc2c1`, the inhibition is 61.8% (active). With `Nc1c(Cl)ncnc1N/N=C/c1ccncc1`, the inhibition was -9.8%. Under `Cc1ccc(/C(C#N)=C\c2ccc(N3CCOCC3)o2)cc1` stands 43.4%; under `Cc1[nH][nH]c(=O)c1C(c1ccc(-c2ccc(Cl)cc2Cl)o1)c1c(C)[nH][nH]c1=O`, 2%.

With `O=C(Nc1ccc(S(=O)(=O)N2CCOCC2)cc1)c1ccc(S(=O)(=O)N2CCOCC2)cc1`, the inhibition is 7.3%. Consider `Nc1nc2c(s1)CCc1ccccc1-2`, for which the inhibition is -30.6%. In the case of `O=C1/C(=C/c2ccco2)Cc2ccccc21`, the inhibition was 11.1%. Take `O=C(Nc1ccc(-c2nc3ccccc3o2)cc1)c1ccc2c(c1)OCO2`: the inhibition is 66.2% (active). Under `Cc1c(NC(=O)CN2CCN(c3ccc([N+](=O)[O-])cc3)CC2)c(=O)n(-c2ccccc2)n1C` stands 1.5%. For `C#CCOCCOCCOCCNc1nc(N2CCN(C(=O)[C@H](Cc3cc4ccccc4[nH]3)n3cc([C@@H](N)Cc4ccc(O)cc4)nn3)CC2)nc(N2CCN(C(=O)[C@H](Cc3cc4ccccc4[nH]3)n3cc([C@@H](N)CC(C)C)nn3)CC2)n1`, the inhibition is 51.5% (active).
